The list is not random: actives were taken first. Their share in the collection is about 2.6%.
aDG glyco up: increases alpha dystroglycan glycosylation; Pro5-aDG cells, alpha-DG glycosylation AlphaScreen (IIH6); 0% Pro5, 100% B10-LARGE cell signal; activation, % at 10 µM; 360,000 tested, 0.22% active;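 active means activation of at least 8% versus controls, or a plate z-score of at least 8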;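 further: Pro5 are CHO cells carrying HIG-tagged alpha-DG that lacks glycosylation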
TWEAK-Fn14 inh: blocks TWEAK-Fn14 interaction in a reporter cell assay | TWEAK-stimulated Fn14 reporter cells, luciferase luminescence, 8 h | inhibition, % at 10 µM | 360,000 tested, 2% active; in the data active means inhibition above about 50%
LMP1 NFkB inh: reduces LMP1-driven NF-kappaB luciferase signal | 350,000 tested, 0.69% active | LMP1-induced NF-kappaB luciferase reporter cells, luminescence | inhibition, % at 12.5 µM | AID 504558; in the data active means inhibition above about 41%; inconclusive means no clear call, values can overlap the other calls;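 further: 0% = neutral control wells and 100% = reference inhibitor control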
TROY signal inh: blocks TROY-dependent signaling in reporter cells; Q293 LMP1-TROYcd NF-kB luciferase reporter, 4 h; inhibition, % at 10 µM; 360,000 tested, 0.98% active;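 active means compounds whose plate-normalised and pattern-corrected inhibition of the luciferase reporter signal at the single screening dose is 50% or more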
HSP90 inh: HSP90 refolding inhibition in rabbit reticulocyte lysate | inhibition, % at 5.6 µM | 290,000 tested, 0.91% active | luciferase refolding luminescence, 3 h;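 active means inhibition above the screen-wide mean plus 3 SD, computed separately per campaign, cut at about 16% in these data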;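 further: 0% = DMSO wells and 100% = 60 µM geldanamycin wells; inhibitors lower the luminescence because luciferase stays unfolded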
LGR2 antag: Drosophila LGR2 receptor signaling inhibition. inhibition, % at 9.99 µM. HEK293 LGR2, CRE-luciferase, bursicon-stimulated, 4 h. AID 720647. 380,000 tested, 0.35% active;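 active means drop in luminescence signal, shown as inhibition above about 50% in the replicate tests, limit read from the data, passing the limit was not always enough; inconclusive means probably only some replicates passing the limit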;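 further: agonist challenge used bursicon conditioned medium at about half maximal strength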
HSP90 confirm: confirmation of HSP90 inhibitors. rabbit reticulocyte lysate, luciferase refolding luminescence, 3 h. shares compounds with HSP90 inh. inhibition, % at 5.9 µM. 2,300 tested, 64% active; in the data active means inhibition above about 18%;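 further: 0% = vehicle wells and 100% = reference inhibitor wells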
FLuc counter: firefly luciferase inhibition, HSP90 counter-screen. shares compounds with HSP90 inh. purified native firefly luciferase, luminescence. inhibition, % at 5.9 µM. 2,300 tested, 48% active. AID 1847;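 active means inhibition above the mean inhibition of all tested sample wells plus 3 SD, cut at about 10% in these data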;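 further: 0% = DMSO with luciferase and 100% = wells lacking luciferase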
Target sequence (P08659 whole entry, looked up): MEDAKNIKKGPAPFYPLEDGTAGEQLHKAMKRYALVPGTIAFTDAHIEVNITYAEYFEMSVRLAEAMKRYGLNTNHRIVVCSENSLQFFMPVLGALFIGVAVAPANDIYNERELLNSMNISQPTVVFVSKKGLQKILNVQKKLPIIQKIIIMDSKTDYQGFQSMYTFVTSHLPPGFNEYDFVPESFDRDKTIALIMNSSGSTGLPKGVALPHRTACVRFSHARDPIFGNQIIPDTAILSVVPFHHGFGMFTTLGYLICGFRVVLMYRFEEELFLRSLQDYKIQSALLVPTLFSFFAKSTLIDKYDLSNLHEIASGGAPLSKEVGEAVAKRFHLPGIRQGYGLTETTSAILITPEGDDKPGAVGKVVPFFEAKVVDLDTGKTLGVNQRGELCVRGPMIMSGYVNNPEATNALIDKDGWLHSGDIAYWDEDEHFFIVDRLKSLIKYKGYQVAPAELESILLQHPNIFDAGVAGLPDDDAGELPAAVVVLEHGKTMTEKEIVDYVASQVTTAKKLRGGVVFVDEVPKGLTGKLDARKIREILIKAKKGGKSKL
Starred values were filed as active, the others as inactive; ? = inconclusive; nt = no result given.

SMILES	aDG glyco up	TWEAK-Fn14 inh	LMP1 NFkB inh	TROY signal inh	HSP90 inh	LGR2 antag	HSP90 confirm	FLuc counter
COc1ccc(NC(=O)Nc2ccc3c(c2)C(=O)N([C@@H](C)CO)C[C@H](C)[C@@H](CN(C)C(=O)Nc2c(C)noc2C)OCCCC[C@H](C)O3)cc1	nt	nt	nt	nt	nt	6	nt	nt
COc1ccc2c(c1)CC/C(=C\c1ccc(OC)c(Cn3nc(C)cc3C)c1)C2=O	0	30	-12	31	3	nt	nt	nt
Cc1nc2c(-c3ccc(F)cc3)cnn2c(N)c1-c1ccc(F)cc1	1	78*	-32	74*	47*	-47	50*	49*
O=C(C[C@H]1CC[C@@H](NC(=O)C2CCOCC2)[C@@H](CO)O1)NCC1CCCCC1	nt	nt	nt	nt	nt	5	nt	nt
O=C1C(Nc2ccc(O)cc2)=C/C(=N/S(=O)(=O)c2cccs2)c2ccccc21	-1	95*	96*	58*	73*	100*	91*	3
COc1ccc(CCNc2nc(-c3sc(N)nc3C)cs2)cc1OC	1	-9	16	4	29*	nt	5	-5
O=C(C[C@H]1CC[C@H](NS(=O)(=O)c2ccccc2)[C@H](CO)O1)N1CCC(Cc2ccccc2)CC1	nt	nt	nt	nt	nt	9	nt	nt
O=C(Nc1ccccc1C(=O)O)c1ccc(NC(=O)C2CCCO2)cc1 (configuration not stated)	0	2	0	11	3	-14	nt	nt
C[C@@H]1CN([C@@H](C)CO)C(=O)Cc2cc(NC(=O)Nc3ccc4c(c3)OCO4)ccc2O[C@H]1CN(C)S(=O)(=O)c1ccc(Cl)cc1	nt	nt	nt	nt	nt	-12	nt	nt
Cc1ccc(-c2csc(NC(=S)NC(=O)/C=C/c3ccco3)n2)cc1	0	18	4	-30	1	nt	nt	nt
CC(C)(C)c1ccc(-c2noc(-c3ccno3)n2)cc1	0	21	-35	4	5	-35	nt	nt
CC(=O)N(/N=C1\Sc2ccccc2C1=O)c1ccc(C)cc1C	0	91*	14	38	41*	nt	79*	58*
C[C@@H]1CN([C@@H](C)CO)C(=O)c2cc(NC(=O)Cc3ccccc3)ccc2O[C@H]1CN(C)C(=O)Nc1ccc(F)cc1	nt	nt	nt	nt	nt	-9	nt	nt
Cc1ncc(CO)c2cc(S(=O)(=O)c3ccc(F)cc3)c(=O)oc12	0	7	-9	-4	-4	1	nt	nt
COCC(=O)Nc1ccc2c(c1)[C@@H]1C[C@H](CC(=O)NCc3ccccc3F)O[C@@H](CO)[C@@H]1O2	nt	nt	nt	nt	nt	14	nt	nt
COc1ccc(C(=O)N[C@H](C(=O)Nc2nc3ccccc3[nH]2)C(C)C)cc1	1	15	10	-2	5	-28	nt	nt
CCc1sc(C(=O)Nc2nc(C)cs2)cc1C	0	4	-13	-6	21*	-122	34*	20*
O=S(=O)(Cc1ccccc1)N(O)c1ccccc1	0	5	-15	11	88*	0	92*	0
COc1ccc(C(=O)Nn2c(SCC(=O)NCC3CCCO3)nc3ccccc3c2=O)cc1 (configuration not stated)	0	95*	39	78*	63*	nt	78*	72*
COc1cccc(C(=O)Nc2nnc(C(C)C)s2)c1	0	49	18	-5	22*	nt	34*	22*
COc1ccc(NC(=O)Nc2ccc3c(c2)CC(=O)N([C@H](C)CO)C[C@H](C)[C@@H](CN(C)C)O3)cc1	nt	nt	nt	nt	nt	-12	nt	nt
CN1CCN(C(=O)C2=C[C@@H](c3ccc(Br)cc3)C[C@@H](OCc3ccc(CO)cc3)O2)CC1	0	9	4	3	25*	-20	-3	-4
Cc1cccc(NC(=O)CCNS(=O)(=O)c2ccc(Cl)cc2)c1	0	8	4	-8	-2	10	nt	nt
O=C(NCC[C@H]1CC[C@H](NC(=O)C2CCCC2)[C@H](CO)O1)c1ccc(F)cc1	nt	nt	nt	nt	nt	-26	nt	nt
COc1ccc(C(=O)NCCC2=CCCCC2)cc1	0	75*	16	36	32*	?	54*	48*
SMILES	aDG glyco up	TWEAK-Fn14 inh	LMP1 NFkB inh	TROY signal inh	HSP90 inh	LGR2 antag	HSP90 confirm	FLuc counter
CCOc1ccc(OCc2ccc(C(=O)N3N=C(C(F)F)CC3(O)C(F)F)o2)cc1 (configuration not stated)	0	-5	-3	-8	28*	-8	13	-6
COc1ccc(S[C@@H](CCN2CC[C@H](NC(=O)OCc3ccccc3)CCC2=O)c2ccccc2)cc1	1	35	22	36	nt	-10	nt	nt
COc1ccc(NC(=O)Nc2ccc3c(c2)[C@H]2C[C@H](CC(=O)NCc4ccccn4)O[C@H](CO)[C@H]2O3)cc1	nt	nt	nt	nt	nt	-8	nt	nt
Cc1cc2ccccc2n1CCNC(=O)c1ccccc1	0	30	-6	28	40*	-25	51*	-3
COc1cccc(C(=O)Nc2ccc3ccccc3c2)c1	0	63*	-4	17	18*	?	46*	37*
COC(=O)c1cccc(NC(=O)NC(=O)c2ccccc2Cl)c1	0	-14	37	-17	29*	-2	71*	16*
N#CC1=C2C=CC=CN2CC1=O	0	9	-6	23	20*	nt	4	-2
CN(C)c1ncc(C2=C(Cl)C(=O)C(N3CCCC3)=C(Cl)C2=O)s1	0	14	26	-2	-1	nt	nt	nt
c1c2c(cc3sc(N4CCOCC4)nc13)OCCO2	0	92*	62*	55*	62*	nt	85*	78*
COc1ccc2c3c([nH]c2c1)[C@@H](CO)N(C)CC31CN(S(=O)(=O)c2cccc(F)c2)C1	nt	nt	nt	nt	nt	-16	nt	nt
CCCCn1c(NC(C)=O)c(C#N)c2nc3ccccc3nc21	0	-1	-12	12	24*	nt	3	-2
O=C(NCC1CCCCC1)[C@@H]1[C@@H](CO)[C@@H]2Cn3c(ccc(-c4cccnc4)c3=O)[C@H]1N2	nt	nt	nt	nt	nt	0	nt	nt
CNC[C@H]1OCCCC[C@@H](C)Oc2ccc(NC(=O)Nc3ccccc3)cc2C(=O)N([C@@H](C)CO)C[C@H]1C	nt	nt	nt	nt	nt	10	nt	nt
CCC(=O)NC[C@@H]1[C@@H](c2ccccc2)[C@H](CO)N1C(=O)C1CCC1	nt	nt	nt	nt	nt	7	nt	nt
CCOC(=O)N1CCC(=NNc2nc3ccccc3s2)CC1	2	4	-6	-1	26*	-51	2	-8
COc1ccc(/C=N/Nc2ccccn2)cc1OC	0	-33	-3	-22	-7	-28	nt	nt
O=C(C[C@H]1CC[C@H]2[C@@H](COC[C@@H](O)CN2Cc2cc(F)ccc2F)O1)NCc1ccccc1	nt	nt	nt	nt	nt	-3	nt	nt
O=C(COC(=O)c1cnccn1)c1ccc([N+](=O)[O-])cc1	0	11	8	2	38*	-1	1	-23
